In assay [1] the test system is TRPC4 beta (transient receptor potential cation channel C4), mouse. Description: activators of mouse TRPC4 channel, confirmation, cell-based, Fluo4 calcium, HEK293 TRPC4beta/mu-opioid, duplicates, 10 µM (AID 2426).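 For activation: percent rise of integrated ratio over buffer wells lacking compound which define 0%.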 To be noted: Fluo4 calcium fluorescence, at 10 µM; active compounds read high.
Assay [2] has as its system transient receptor potential cation channel C4 beta (TRPC4), mouse. In words: activators of mouse TRPC4 channel, confirmation, cell-based, second round, Fluo4, HEK293 TRPC4beta/mu-opioid, 1 µM (AID 2461;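 active = primary screen active and over 50% activation in each of two duplicate runs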;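 for activation: 0% = wells without test compound as baseline of integrated fluorescence ratio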). To be noted: Fluo4 calcium fluorescence, at 1 µM; active compounds read high.
Assay [3] concerns TRPC4 (transient receptor potential cation channel C4 beta), mouse. In words: positive allosteric modulators of mouse TRPC4, confirmation, cell-based, second round, Fluo-4, HEK293 TRPC4beta/mu-opioid, 1 µM (AID 2554;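 active = primary screen hit whose fluorescence ratio, in both repeats, exceeds the weak agonist control mean by 3 SD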). To be noted: DAMGO EC20, Fluo-4 calcium flux, at 1 µM; active compounds read high. For orientation: A change in cytosolic calcium serves as a functional read-out for many receptors and channels.

Assay [4] concerns TRPC4 beta (transient receptor potential cation channel C4), mouse. In words: positive allosteric modulators of mouse TRPC4, confirmation, cell-based, Fluo-4, HEK293 TRPC4beta/mu-opioid (AID 2555;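 active = primary screen hit whose calcium fluorescence ratio, in both repeats, exceeds the weak agonist control mean by 3 SD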). To be noted: DAMGO EC20, Fluo-4 calcium flux, at 10 µM; active compounds read high.
For assay [5], the target named is Short transient receptor potential channel 4 (Mus musculus) (UniProt Q9QUQ5). Description: inhibitors of mouse TRPC4 channel, confirmation, cell-based, Fluo4, HEK293 TRPC4beta/mu-opioid (AID 2636;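 active = calcium signal cut by more than 3 SD below the full-agonist control yet still positive, in both repeats and the earlier primary screen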). The settings on record: DAMGO, Fluo4 calcium flux, at 10 µM; active compounds read high.
Short transient receptor potential channel 4 (Mus musculus), sequence (Q9QUQ5 whole entry, looked up): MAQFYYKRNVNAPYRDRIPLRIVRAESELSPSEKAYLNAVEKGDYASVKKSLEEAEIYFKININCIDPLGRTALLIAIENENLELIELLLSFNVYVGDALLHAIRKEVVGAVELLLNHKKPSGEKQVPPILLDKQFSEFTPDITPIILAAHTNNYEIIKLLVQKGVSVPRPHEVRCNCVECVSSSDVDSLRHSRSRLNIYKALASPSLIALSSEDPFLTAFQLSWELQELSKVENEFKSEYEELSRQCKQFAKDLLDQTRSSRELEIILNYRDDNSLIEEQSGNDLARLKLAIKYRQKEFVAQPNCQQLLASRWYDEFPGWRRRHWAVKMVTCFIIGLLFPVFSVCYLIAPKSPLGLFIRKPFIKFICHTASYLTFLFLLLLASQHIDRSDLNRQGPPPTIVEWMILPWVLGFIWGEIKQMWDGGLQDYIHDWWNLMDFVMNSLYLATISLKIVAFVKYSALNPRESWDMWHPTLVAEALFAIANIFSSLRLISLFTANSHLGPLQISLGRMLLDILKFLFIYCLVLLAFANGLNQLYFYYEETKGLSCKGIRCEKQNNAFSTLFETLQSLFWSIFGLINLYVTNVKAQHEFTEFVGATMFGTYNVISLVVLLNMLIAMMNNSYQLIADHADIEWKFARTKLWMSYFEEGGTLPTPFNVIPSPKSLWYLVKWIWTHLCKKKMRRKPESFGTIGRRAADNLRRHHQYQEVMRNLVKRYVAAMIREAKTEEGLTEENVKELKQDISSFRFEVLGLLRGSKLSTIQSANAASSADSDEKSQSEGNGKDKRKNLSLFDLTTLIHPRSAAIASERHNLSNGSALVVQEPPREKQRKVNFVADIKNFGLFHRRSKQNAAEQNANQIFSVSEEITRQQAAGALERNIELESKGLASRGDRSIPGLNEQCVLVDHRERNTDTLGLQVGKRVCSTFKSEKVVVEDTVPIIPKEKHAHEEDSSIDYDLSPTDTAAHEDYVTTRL
The target is the same in assay [6]. In words: inhibitors of mouse TRPC4 channel, confirmation, cell-based, second round, Fluo4, HEK293 TRPC4beta/mu-opioid, 1 µM (AID 2637;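 active = calcium signal ratio cut to more than 3 SD under the fully stimulated control mean yet still positive, in both repeats and the primary screen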). The settings on record: Fluo4 calcium flux, DAMGO, at 1 µM; active compounds read high.
For assay [7] the target is unchanged. Description: TRPC4 positive allosteric modulators, dose response, cell-based, HEK293 TRPC4/mu-opioid, Fluo-4 calcium, EC20 DAMGO (AID 434941;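 active = earlier screen potentiator hit that boosts the TRPC4 ion channel at some dose, with a dose response; inactive = no potentiation, no dose response, or not a prior hit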;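 note: calcium entry triggered by an EC20 dose of DAMGO at the co-expressed mu-opioid receptor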).
For assay [8] the target is unchanged. In words: mouse TRPC4 channel inhibitors, dose response, cell-based, HEK293 TRPC4/mu-opioid, Fluo-4 calcium (AID 434942;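 active = primary screen inhibitor hit that blocks the TRPC4 channel at some tested dose, yielding a dose curve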).
For assay [9], the target named is Short transient receptor potential channel 6 (Mus musculus) (UniProt Q61143). Description: inhibition of mouse TRPC6 channel, confirmation, selectivity assay for TRPC4 inhibitor project, cell-based, HEK293, membrane potential dye, duplicate (AID 434948;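 active = active in primary screen and both duplicates, each dropping signal beyond three positive-control SD with fluorescence still positive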). The settings on record: HEK293 TRPC6, membrane potential dye fluorescence, at 10 µM, stimulated with maximal-effect acetylcholine; active compounds read high.
Short transient receptor potential channel 6 (Mus musculus), sequence (Q61143 whole entry, looked up): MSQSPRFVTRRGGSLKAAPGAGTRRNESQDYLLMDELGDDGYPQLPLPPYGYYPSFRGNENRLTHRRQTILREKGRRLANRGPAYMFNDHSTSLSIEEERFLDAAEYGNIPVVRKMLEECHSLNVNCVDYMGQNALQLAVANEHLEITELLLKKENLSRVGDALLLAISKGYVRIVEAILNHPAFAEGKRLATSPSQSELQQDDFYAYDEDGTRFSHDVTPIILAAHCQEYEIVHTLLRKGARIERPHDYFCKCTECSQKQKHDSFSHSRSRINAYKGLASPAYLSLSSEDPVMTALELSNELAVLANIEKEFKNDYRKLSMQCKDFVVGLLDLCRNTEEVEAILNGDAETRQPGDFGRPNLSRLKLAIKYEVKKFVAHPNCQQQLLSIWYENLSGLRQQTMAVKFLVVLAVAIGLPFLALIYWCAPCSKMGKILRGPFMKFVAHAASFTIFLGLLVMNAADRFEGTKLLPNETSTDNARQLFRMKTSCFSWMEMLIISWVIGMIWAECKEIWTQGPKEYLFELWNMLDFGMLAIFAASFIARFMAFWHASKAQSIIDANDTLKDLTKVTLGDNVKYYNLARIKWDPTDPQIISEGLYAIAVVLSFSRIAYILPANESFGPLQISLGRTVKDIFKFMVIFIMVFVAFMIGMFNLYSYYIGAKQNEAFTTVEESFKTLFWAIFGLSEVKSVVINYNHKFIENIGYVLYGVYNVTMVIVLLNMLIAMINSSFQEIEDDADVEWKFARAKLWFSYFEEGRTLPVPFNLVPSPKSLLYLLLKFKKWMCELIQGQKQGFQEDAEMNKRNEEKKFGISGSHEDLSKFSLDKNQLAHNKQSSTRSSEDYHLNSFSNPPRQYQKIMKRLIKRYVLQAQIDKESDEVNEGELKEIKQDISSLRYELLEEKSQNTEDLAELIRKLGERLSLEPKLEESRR

For assay [10] the target is unchanged. Description: activation of mouse TRPC6 channel, confirmation, selectivity assay for TRPC4 activator project, cell-based, HEK293, membrane potential dye, duplicate (AID 434950;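 active = membrane potential signal rise above negative control mean plus 3 SD in both duplicates, also active in the earlier TRPC4 screen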;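 for activation: 0% = buffer only wells and 100% = acetylcholine maximal-effect wells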). The settings on record: HEK293 TRPC6, membrane potential fluorescence, at 10 µM; active compounds read high.
For assay [11] the target is unchanged. Description: TRPC6 potentiation by TRPC4 potentiator hits, confirmation, selectivity assay for TRPC4 potentiator project, HEK293 cells, membrane potential dye, duplicate (AID 434952;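 active = compound raising the membrane signal above positive-control mean plus 3 SD in both repeats, and a primary screen hit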). To be noted: HEK293 TRPC6, membrane potential dye fluorescence, at 10 µM, maximal acetylcholine added after compound; active compounds read high.
The target of assay [12] is Short transient receptor potential channel 4 (Mus musculus) (UniProt Q9QUQ5). In words: calcium flux activators in TRPC4/5HT1a cells, counter-screen for TRPC4 activator project, cell-based, second counter screen, HEK293 TRPC4/5HT1a, Fluo-4 (AID 434977;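 active = calcium signal rise above buffer-control mean plus 5 SD in both duplicates, and also a hit in the primary screen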;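 for activation: plate controls were assay buffer for no effect and maximal serotonin response for full effect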). To be noted: Fluo-4 calcium flux, at 10 µM; active compounds read high.
Assay [13] can be described thus: calcium flux inhibitors in TRPC4/5HT1a cells, confirmation, counter-screen for TRPC4 inhibitor project, cell-based, second counter screen, HEK293 TRPC4/5HT1a, Fluo-4 (AID 434978;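 active = primary screen active whose calcium signal fell more than 3 SD beyond the full-serotonin control mean in both duplicate plates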;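 note: serotonin given first at submaximal then at maximal dose after compound preincubation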). The settings on record: Fluo-4 calcium flux, at 10 µM, serotonin added to trigger calcium flux; active compounds read high.
Assay [14] has as its system TRPC4 (mouse), co-expressed with 5HT1a in HEK293. In words: calcium flux potentiators in TRPC4/5HT1a cells, confirmation, counter-screen for TRPC4 potentiator project, cell-based, second counter screen, HEK293 TRPC4/5HT1a, Fluo-4 (AID 434979;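 active = signal rise over 3 SD above mean of control wells given weak agonist, in both repeats and first screen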). The settings on record: Fluo-4 calcium flux, at 10 µM, serotonin added at its EC20 dose; active compounds read high.
A short description of assay [15]: calcium flux activation in mu-opioid HEK293 cells, confirmation, counter-screen for TRPC4 activator project, cell-based, HEK293 mu-opioid receptor line (AID 449723;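 active = hit in primary screen, with calcium signal over 5 SD above buffer well mean in both duplicates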;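 note: counter screen cells carry the mu-opioid receptor alone and lack TRPC4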). To be noted: Fluo-4 calcium fluorescence, at 10 µM; active compounds read high.
Assay [16] in a line: calcium flux enhancement in mu-opioid HEK293 cells, confirmation, counter-screen for TRPC4 allosteric potentiator project, cell-based, HEK293 mu-opioid receptor line (AID 449724;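 active = calcium signal rise more than 3 SD above the low-dose agonist control mean, in both duplicate plates and the primary screen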;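 note: HEK293 cells carrying mu-opioid receptor only with no TRPC4 channel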). The settings on record: Fluo-4 calcium flux, at 10 µM, compound added before EC20 DAMGO stimulus; active compounds read high.

Structures are written as SMILES. For part of these data: Entries with a potency or affinity are not part of this list. The source made the active and inactive calls.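 Rule for the calls, unless noted: active = fluorescence ratio normalized to control raised more than 50% in primary screen plus both repeat runs; inactive = the rest.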

Regarding `COc1ccc(C(CNC(=O)C(Cc2ccccc2)NC(N)=O)N(C)C)cc1` (stereo not given), the activation was 92% (active) in assay [1], 90% (active) in assay [2] and 32% (active) in [10]. Besides, the result in assay [3], in assay [4], in assay [5], in assay [6], in assay [7] and in assay [8] was inactive. Further, the outcome in assay [9], in assay [11], in [12], in assay [13], in assay [14] and in assay [15] was inactive. Besides, in assay [16], the result was inactive.
`COc1ccc(N2CCN(Cc3nc4ccccc4n3C)CC2)cc1`: the activation in assay [1] is 154% (active). The outcome in assay [2], in assay [3], in assay [4], in [5], in assay [6] and in assay [7] was inactive. In addition, the result in assay [8], in [9], in assay [10], in assay [11], in [12] and in [13] was inactive. In addition, the outcome in assay [14], in assay [15] and in [16] was inactive.
Turning to `CCCN(CCC)CCCNC(=O)CNC(=O)c1nn(-c2ccc(OC)cc2)c(=O)c2ccccc12`, the activation was 65% (active) in [1] and 24.9% (active) in assay [12]. The result in [2], in assay [3], in assay [4], in [5], in [6] and in [7] was inactive. Further, the result in assay [8], in assay [9], in assay [10], in assay [11], in assay [13] and in assay [14] was inactive. Besides, the result in assay [15] and in assay [16] was inactive.
`Cc1ccc(NC(=O)CNCC(c2ccccc2)N(C)C)cc1F` (stereo not given): the activation in assay [1] was 95% (active); in assay [10] it was 44% (active). Besides, the outcome in assay [2], in assay [3], in [4], in [5], in assay [6] and in assay [7] was inactive. For the same compound, the outcome in assay [8], in assay [9], in assay [11], in assay [12], in assay [13] and in assay [14] was inactive. The outcome in [15] and in [16] was inactive.
Turning to `CCC(=O)NC(C)C(c1cccs1)N1CCN(c2ccccc2)CC1` (stereo not given), the result in assay [1], in assay [2], in [3], in assay [4], in [5] and in assay [6] was inactive. Besides, the result in assay [7], in [8], in assay [9], in assay [11], in assay [12] and in [13] was inactive. The result in [14], in assay [15] and in [16] was inactive. The activation in assay [10] was 29% (active).
Take `COc1ccc2nc(SCCN(C)C)[nH]c2c1`: the values for the activation in assay [1], in [2] and in assay [12] were 108% (active), 87% (active) and 35.7% (active), respectively. Also, the outcome in assay [3], in assay [4], in assay [5], in assay [6], in assay [7] and in assay [8] was inactive. Moreover, the result in assay [9], in [10], in assay [11], in [13], in [14] and in assay [15] was inactive. Besides, the outcome in assay [16] was inactive.
With `CN(CCc1ccccn1)C(=O)CC1C(=O)NCCN1Cc1ccc(-c2ccccc2)cc1` (stereo not given), the activation was 130% (active) in [1], 42.5% (active) in [10] and 31.3% (active) in assay [12]. In addition, the result in assay [2], in [3], in assay [4], in assay [5], in assay [6] and in [7] was inactive. Besides, the outcome in assay [8], in assay [9], in assay [11], in [13], in [14] and in assay [15] was inactive. Moreover, the outcome in assay [16] was inactive.
Turning to `COc1ccc(CN2CCC(n3nccc3NC(=O)CCc3ccccc3)CC2)c(C)c1C`, the activation in [1] was 68% (active); in assay [10], 72% (active). Besides, the outcome in assay [2], in assay [3], in assay [4], in [5], in [6] and in assay [7] was inactive. Besides, the outcome in assay [8], in [9], in assay [11], in [12], in [13] and in assay [14] was inactive. The outcome in assay [15] and in assay [16] was inactive.
On to `NCCNC(=O)c1c(NC(=O)c2ccccc2)sc2c1CCCC2`, for which the activation in [1] was 165% (active). The outcome in [2], in [3], in assay [4], in assay [5], in [6] and in assay [7] was inactive. The outcome in assay [8], in assay [9], in assay [10], in [11], in assay [12] and in [13] was inactive. Also, the outcome in [14], in [15] and in [16] was inactive.
Turning to `Clc1ccc2nc(N3CCNCC3)nc(-c3ccccc3)c2c1`, the activation was 74% (active) in assay [1], 26.8% (active) in assay [12] and 12.1% (active) in assay [15]. In addition, the outcome in assay [2], in assay [3], in assay [4], in assay [5], in assay [6] and in assay [7] was inactive. The result in [8], in [9], in assay [10], in assay [11], in assay [13] and in assay [14] was inactive. The result in assay [16] was inactive.
As to `CCCCC(=O)NC(=S)NNC(=O)c1ccc(Cl)cc1Cl`, the activation was 196% (active) in [1], 31.5% (active) in assay [10], 76.5% (active) in [12] and 43.7% (active) in [15]. Besides, the result in assay [2], in assay [3], in assay [4], in [5], in assay [6] and in [7] was inactive. For the same compound, the outcome in [8], in [9], in [11], in [13], in assay [14] and in assay [16] was inactive.
As to `O=C(NC(=S)NNC(=O)c1cccs1)c1ccc(Br)o1`, the figures for the activation in [1], in [12] and in [15] were 202% (active), 117% (active) and 28.6% (active), respectively. For the same compound, the outcome in [2], in assay [3], in assay [4], in assay [5], in [6] and in [7] was inactive. Further, the outcome in assay [8], in [9], in [10], in [11], in [13] and in assay [14] was inactive. Moreover, the outcome in assay [16] was inactive.
For `Cc1cccc(NC(=S)NCC(c2ccccc2)N(C)C)c1` (stereo not given), the activation in [1] is 176% (active); in [2], 152% (active); in [10], 39.5% (active). In addition, the outcome in assay [3], in [4], in [5], in [6], in assay [7] and in assay [8] was inactive. The call in assay [9], in assay [11], in [12], in assay [13], in assay [14] and in [15] was inactive. Moreover, the outcome in assay [16] was inactive.
Turning to `CN(C)C(CNC(=O)c1cccc(S(=O)(=O)N(C)C)c1)c1ccccc1` (stereo not given), the activation in assay [1] was 84% (active); in assay [10], 39.5% (active). Further, the result in assay [2], in assay [3], in assay [4], in [5], in assay [6] and in assay [7] was inactive. The result in assay [8], in assay [9], in [11], in assay [12], in [13] and in [14] was inactive. Besides, the result in assay [15] and in [16] was inactive.
As for `CC1CC(C)CN(CCCNC(=O)c2csc3c2CCCCC3)C1` (stereo not given), the activation in assay [1] is 128% (active); in [10], 87.5% (active); in assay [12] it was 7.01% (active). The result in assay [2], in assay [3], in assay [4], in [5], in [6] and in assay [7] was inactive. Moreover, the result in [8], in [9], in [11], in [13], in assay [14] and in [15] was inactive. In addition, the result in assay [16] was inactive.

(Values after PubChem BioAssay.)
